Measured values: PubChem BioAssay AID1041 (National Center for Advancing Translational Sciences (NCATS), 2008)
Unmarked numbers belong to inactive results. Calls of active or inactive are those of the source.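 The calls were made as follows: active = compound lifting p16 RNA above DMSO-treated cells by a clear fold change, a shift of a few PCR cycles; inactive = the rest, including any drop in level.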

assay: p16 Derepression/Induction Secondary Assay for qHTS Assay for Epigenetic Modulators; conditions: H358 cells, p16 mRNA RT-qPCR, 72 h; stronger effect = higher value
Excerpt: NIH Molecular Libraries Screening Centers Network [MLSCN] NIH Chemical Genomics Center [NCGC] MLSCN Grant: 1 X01 MH079860-01 Assay Provider: Elisabeth D. Martinez, University of Texas SW Medical Center NCGC Assay Overview: This secondary assay characterizes selected actives identified in the qHTS of the Locus Derepression (LDR) assay (PubChem AID 597). The LDR assay detects the derepression of a GFP reporter that is stably integrated in a region of the genome of murine c127i mammary cells that is presumably silenced. Compounds that cause derepression of the locus to express GFP are identified by enumerating GFP positive cells using a laser-scanning microplate cytometer. Selected LDR actives were assayed for the induction of p16 gene expression, a gene silenced by dense methylation of its promoter. Treatment of cells with DNA methyltransferase inhibitors like 5-azadeoxycytidine induce p16 gene expression. Compounds active in this assay may affect components involved in DNA methylation or gene transcription.
NCGC Assay Protocol Summary Exponentially growing H358 non-small cell lung cancer cells were treated daily with fresh media containing the indicated concentrations of compounds for 72 hr. Cellular RNA was extracted, quantified, DNAse treated and reverse transcribed. The resulting cDNA was amplified in TaqMan real time quantitative PCR assays (Applied Biosystems) containing validated primers specific for p16 (Hs00233365_m1). Reactions were performed on an ABI Prism 7900HT, with an initial 2 min preincubation at 50 C, followed by 10 min at 95 C and then 40 cycles of 95 C for 15 seconds and 60 C for 1 min. GAPDH and 18S ribosomal RNA were used as references. Gene expression was measured by fold-induction over control DMSO-treated samples (36-37 average cycle time). Increases corresponded to at least 2-3 cycle time differences over DMSO controls, which were in the measurable range. Decreases in expression were considered insignificant as measurement of the DMSO samples were at the low limit of detection. Reactions were run in triplicate and error bars represent standard deviations. For further details, see R.L. Johnson, W. Huang, A. Jadhav, C.P. Austin, J. Inglese, E.D. Martinez, A Quantitative High-Throughput Screen Identifies Potential Epigenetic Modulators of Gene Expression, Analytical Biochemistry (2007), doi: 10.1016/j.ab.2007.12.028

| Compound | fold change |
| --- | --- |
| CC(C)C(=O)NC(c1ccco1)c1cc([N+](=O)[O-])c2cccnc2c1O (configuration not stated) | 2 |
| CC(C)C(=O)NC(c1ccc(N(C)C)cc1)c1ccc2cccnc2c1O (configuration not stated) | 0.4 |
| COc1ccc(C(NC(=O)C(C)C)c2ccc3cccnc3c2O)cc1 (configuration not stated) | 1 |
| CN1CCN(Cc2cc(Cl)c3cccnc3c2O)CC1 | 1 |
| CC(/C=C/C(=O)NO)=C\[C@@H](C)C(=O)c1ccc(N(C)C)cc1 | 1 |
| O=C(CSc1cccc2cccnc12)NCc1ccccc1 | 1 |
| CN(C)C(=O)CSc1cccc2cccnc12 | 0.4 |
| Nc1ncn([C@H]2C[C@H](O)[C@@H](CO)O2)c(=O)n1 | 351 (active) |
| O=Nc1ccc(O)c2ncccc12 | 2 |
| O=C(CSc1cccc2cccnc12)N1CCCC1 | 1 |
| CCN1CSC(=S)N(CC)C1 | 1 |
| CC(C)C(=O)NC(c1ccco1)c1ccc2cccnc2c1O (configuration not stated) | 1 |
